The list is not random: actives were taken first. Their share in the collection is about 32%.
PostGolgi ctrl: growth inhibition of yeast control strain, primary screen, counter-screen for post-Golgi transport modulator project. inhibition, % at 10 µM. actives 5% (n = 98,000). efflux-deficient yeast background strain, growth absorbance A615, 16 h. AID 738, 2007
PostGolgi yeast: phenotypic screen on post-Golgi transport, primary screen. post-Golgi transport phenotypic cell assay. inhibition, % at 10 µM. actives 0.9% (n = 98,000);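 note: yeast cells grown in 1536-well plates; yeast grown about 18 h at 30C before absorbance read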
CYP2C9 inh: blockers of cytochrome P450 2C9 activity – biochemical, luminescence, ADME assay, primary screen; inhibition, % at 5 µM; P11712; CYP2C9 Supersomes, luciferin-H conversion; AID 777, 2007; actives 20% (n = 96,000);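 active = blocking of liver enzyme CYP2C9 beyond about 50% at 5 µM, limit read from the data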
Target sequence (P11712 whole entry, looked up): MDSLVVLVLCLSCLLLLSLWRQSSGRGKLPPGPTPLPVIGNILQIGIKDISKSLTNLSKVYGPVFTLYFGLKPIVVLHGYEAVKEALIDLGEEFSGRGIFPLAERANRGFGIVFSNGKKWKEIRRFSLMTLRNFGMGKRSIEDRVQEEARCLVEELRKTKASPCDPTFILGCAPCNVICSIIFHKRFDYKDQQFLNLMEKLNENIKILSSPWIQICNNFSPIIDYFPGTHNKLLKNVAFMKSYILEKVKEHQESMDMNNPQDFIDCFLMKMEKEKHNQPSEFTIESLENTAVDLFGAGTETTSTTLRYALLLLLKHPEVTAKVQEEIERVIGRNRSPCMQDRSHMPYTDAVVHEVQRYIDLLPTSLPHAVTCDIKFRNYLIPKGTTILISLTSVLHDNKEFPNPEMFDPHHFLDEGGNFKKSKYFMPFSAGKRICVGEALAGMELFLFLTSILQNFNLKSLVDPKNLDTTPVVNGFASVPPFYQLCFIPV
CYP2C19 activ: human CYP2C19 activators, primary screen, biochemical, luminescence. 96,000 tested, under 10 active. recombinant CYP2C19, luciferin-H EGE luminescence; stronger effect = higher value; 0 = fully inhibited enzyme, 1 = untreated enzyme. Cytochrome P450 2C19 (Homo sapiens), P33261. activation factor at 5 µM;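 active = activation factor of at least 2 at 5 µM in the primary screen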
CYP2C19 inhib: blockers of cytochrome P450 2C19 activity – biochemical, luminescence, ADME assay, primary screen | P33261 | CYP2C19 Supersomes, luciferin-H EGE luminescence, 30 min | inhibition, % at 5 µM | actives 21% (n = 96,000) | AID 778, 2007;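 active = CYP2C19 inhibition above a set limit at 5 µM in the primary screen, cut at about 50% in these data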
CYP2C9 activ: human CYP2C9 activators, primary screen, biochemical, luminescence. Cytochrome P450 2C9 (Homo sapiens), P11712. actives 1.4% (n = 96,000). activation factor at 5 µM. recombinant CYP2C9, luciferin-H conversion; stronger effect = higher value; factor 1 = untreated enzyme, 0 = blocked;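 active = activation factor of 2 or more for CYP2C9 at a 5 µM dose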
Large screens that a line does not name were inactive. Cut-off read from the data, not from the text of the source, unless noted: active = inhibition above about 30%; inactive = the rest.

C=CCNC(=O)C(C#N)c1nc2ccccc2nc1N1CCN(Cc2ccccc2)CC1 (stereo unspecified)	none
CCn1c(SCc2c(F)cccc2Cl)nnc1-c1ccco1	CYP2C19 inhib 60.7
Cc1nn(CC(=O)Nc2sc3c(c2C#N)CCC(C(C)(C)C)C3)c(C)c1[N+](=O)[O-] (stereo unspecified)	PostGolgi ctrl 35.1
CCOC(=O)c1ccc(NC(=O)c2nn(C)cc2Br)cc1	PostGolgi ctrl 35
CCc1ccc(-c2nc(CN3CCCC(C(=O)NCCc4ccc(OC)c(OC)c4)C3)c(C)o2)cc1 (stereo unspecified)	CYP2C9 inh 54
Clc1ccc(OCc2nn3c(C4CCCCC4)nnc3s2)cc1	PostGolgi ctrl 42, CYP2C9 inh 90
COc1ccccc1-c1nnc(SCC(=O)Nc2ccc(Cl)cc2Cl)o1	none
Cc1ccc(S(=O)(=O)C2(C(=O)N3CCCCCC3)CC2)cc1	CYP2C19 inhib 79
CCOc1cc2c3c(c1)C1(C(=O)N3C(C)(C)C=C2C)C(C#N)=C(N)Oc2cc(O)ccc21 (stereo unspecified)	CYP2C9 inh 56.2
OC1(c2cccc(C(F)(F)F)c2)CCN(c2ncnc3c2[nH]c2ccccc23)CC1	none (no result: CYP2C9 inh, CYP2C19 activ, CYP2C19 inhib, CYP2C9 activ)
Cc1cc(C)c(S(=O)(=O)N2CCC(C(=O)NCc3ccc(Cl)cc3Cl)CC2)c(C)c1	PostGolgi ctrl 89.1, PostGolgi yeast 100.3, CYP2C9 activ 2.9
CCN(CC)CCN1C(=O)C(O)=C(C(=O)c2cccs2)C1c1ccc(C)o1 (stereo unspecified)	none
COC(=O)c1cn(NC(=O)c2ccc(F)cc2)c(=O)c2ccccc12	none
O=C(COC(=O)c1ccc2ccccc2n1)Nc1ncc(C(F)(F)F)cc1Cl	CYP2C9 inh 51, CYP2C19 inhib 58
C=C(C)COc1ccc(-c2n[nH]c(C)c2Oc2ccccc2OC)c(O)c1	CYP2C9 inh 81, CYP2C19 inhib 81
COc1ccc(-c2nnc3sc(-c4ccccn4)nn23)cc1	CYP2C9 inh 57 (no result: PostGolgi ctrl, PostGolgi yeast)
CS(=O)(=O)N1N=C(c2ccc3nccnc3c2)CC1c1ccccc1 (stereo unspecified)	none
Cc1nc2nc(-c3ccccc3)[nH]n2c(=O)c1Cc1ccccc1	none
COc1ccccc1CC(=O)NCc1ccc2c(c1)OCO2	CYP2C19 inhib 90
Cc1c(C)[n+](=O)c(-c2ccco2)c(C)n1[O-]	PostGolgi ctrl 30.9
C/C(N)=C(/C#N)C(=O)COC(=O)c1cc(C)n(-c2ccc(F)cc2)c1C	CYP2C19 inhib 59
O=C(Cn1c(CO)nc2ccccc21)Nc1cc(C(F)(F)F)ccc1N1CCOCC1	CYP2C9 inh 52.8
COc1ccc(/C=C/C(=O)Oc2cccc(/C=N/NC(=O)COc3c(C)cccc3C)c2)cc1	none
COc1cc(C)c(Cl)cc1S(=O)(=O)NCc1ccco1	CYP2C19 inhib 98, CYP2C9 activ 2
COc1ccc(NC(=O)CSc2nnc(N)s2)cc1	none
CCCCN(CC)Cc1ccc(CNC(=O)Nc2ccc(F)cc2)o1	none
COc1cccc(CNC(=O)C2CCC(CNS(=O)(=O)c3cccc4nsnc34)CC2)c1 (stereo unspecified)	none
CCN(CC(=O)N1CCN(C)CC1)S(=O)(=O)c1ccc(Cl)cc1	none
O=c1c2ccccc2n2nnnc2n1-c1ccccc1	none
O=C(CCS(=O)(=O)Cc1ccccc1)NCC1CCCO1 (stereo unspecified)	PostGolgi ctrl 34
CC(=O)Nc1ccc(OCC=C(Cl)Cl)cc1	none
CC1CCC(C(C)C)C(OC(=O)CSc2nnc(N)s2)C1 (stereo unspecified)	PostGolgi ctrl 32.3, CYP2C19 inhib 65.5
O=C(Nc1ccccc1C(=O)Nc1ccc2c(c1)OCO2)c1cccs1	none
CC(OC(=O)c1ccccc1NCc1ccco1)C(=O)Nc1ncc(Cl)cc1Cl (stereo unspecified)	CYP2C9 inh 80.7, CYP2C19 inhib 66.4
Cc1ccc(S(=O)(=O)N2CCN(C(=O)CSc3nc4ccccc4o3)C2)cc1	CYP2C19 inhib 87.5
COc1ccc(NC(=O)CCc2nc(-c3ccc(C)cc3)no2)c(OC)c1	none
COc1cccc2cc(C(=O)N(C)C3CCN(C)CC3)c(=O)oc12	none
O=C(COc1ccc(-c2ccccc2)cc1)N1CCN(S(=O)(=O)Cc2ccccc2)CC1	CYP2C9 inh 53
COc1ccc(CCNc2oc(-c3ccco3)nc2C#N)cc1	none (no result: CYP2C9 inh, CYP2C19 activ, CYP2C19 inhib, CYP2C9 activ)
Cc1ccc(NC(=O)N(CCCN2CCOCC2)Cc2cc3cc4c(cc3[nH]c2=O)OCO4)cc1	none
N#Cc1cc(C(=O)c2cc(Br)ccc2O)cn(C2CCCCC2)c1=O	none
Cc1cccc(C(C)C)c1-n1nnnc1-c1ccccc1	CYP2C9 inh 82, CYP2C19 inhib 70
O=C(Cc1cccc2ccccc12)Nc1ccccc1C(=O)O	CYP2C9 inh 87
CN1C(=O)N(C)C2(c3ccccc3)N(C)C(=O)NC12c1ccccc1 (stereo unspecified)	none
CC(C)N(CCNS(=O)(=O)c1ccc(Cl)cc1)C(C)C	CYP2C9 inh 54
Cc1c(C(=O)OCCOc2ccccc2)[nH]c2c1C(=O)CCC2	CYP2C9 inh 91.0, CYP2C19 inhib 91.0
O=C(CSCc1ccc(Cl)cc1)c1ccco1	CYP2C9 inh 58, CYP2C19 inhib 73
CCC(=O)Nc1nc2ccccc2n1Cc1ccccc1	none
C=CCSc1nc(N)c(C(=O)Nc2ccccc2C)cc1C(N)=O	CYP2C9 inh 66.4, CYP2C19 inhib 68.0
CCN(CC)CCNC(=O)Cn1c(-c2ccccn2)nc2ccccc21	none
CCN1CCN(CC(=O)Nc2cccc(C)c2C)C(=O)C1=O	none
C=CCOC(=O)C1=C(C)Nc2nnnn2C1c1ccc(OC)cc1OC (stereo unspecified)	none
Cc1c(Cl)cccc1Nc1nc(N)nc(CSc2ncccn2)n1	CYP2C9 inh 67, CYP2C19 inhib 52
COc1cc(C2N(c3ccc(F)cc3)C(=O)C3CCCN32)cc(OC)c1OC (stereo unspecified)	none
COc1ccccc1-c1nn2c(C(F)(F)F)nnc2s1	none
Cc1cccc(S(=O)(=O)c2c(N)n(Cc3ccco3)c3nc4ccccc4nc23)c1	CYP2C9 inh 96, CYP2C19 inhib 91
O=S(NC1CCCCC1)C12CC3CC(CC(C3)C1)C2 (stereo unspecified)	none
Oc1ccccc1/C=N/Nc1nccnc1Cl	CYP2C19 inhib 72.4
Cc1cc(NC(=O)COc2cccc(C)c2C)no1	none
O=C(OCCN(CCOC(=O)c1ccncc1)S(=O)(=O)c1cccs1)c1ccncc1	CYP2C9 inh 100, CYP2C19 inhib 99
Cn1nnnc1SCC(=O)N1CCN(c2cccc(Cl)c2)CC1	CYP2C19 inhib 72

From PubChem BioAssay
